Cycloheximide cs – counter-screen for Shiga toxin inhibitors: cycloheximide protein synthesis inhibition. cell reporter, cycloheximide protein synthesis inhibition counterscreen. max response, %. 300,000 tested, 12% active. AID 2314; in the data active = max response mostly above about 13%, no sharp cut-off; inactive = mostly below about 14%; note: read at 38.3 µM for the half of the compounds with a filed dose; 0% is about no effect
Pf growth 48h – inhibits P. falciparum growth in the first generation, 48 h; P. falciparum luciferase growth in erythrocytes, 48 h; Potency, µM (titrated, usually from 28.7 µM), for inactives: at the top dose activity change, negative = inhibition, most hits filed as inhibitors; 310,000 tested, 5.9% active; AID 504832; note: potency is the fitted concentration of half-maximal effect; % is set by controls: 0 for no effect and ±100 for the full control effect
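Read-out is firefly luciferase luminescence from an integrated reporter in P. falciparum, so falling signal marks reduced parasite growth. Infected erythrocytes were at 2% hematocrit and 0.1% parasitemia (final) in Albumax-supplemented RPMI 1640.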
Shiga inhibitor – Shiga toxin inhibition. 290,000 tested, 9.2% active. Vero cells, Shiga toxin protein synthesis inhibition reporter. inhibition, % at 38.7 µM. AID 2315; in the data active = inhibition mostly above about 28%, no sharp cut-off; inactive = mostly below about 43%; note: 0% is about no effect
Pf growth 96h – P. falciparum growth inhibition at 96 hours; P. falciparum luciferase reporter growth, 96 h; Potency, µM (doses to about 28.7 µM), for inactives: top-dose activity change, negative = inhibition, most hits filed as inhibitors; 320,000 tested, 6.9% active; AID 504834; note: potency is the fitted concentration of half-maximal effect; % is set by controls: 0 for no effect and ±100 for the full control effect
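Infected RBCs, 2% Hct / 0.05% parasitemia final; luciferase-reporter P. falciparum; cpd 96 h, 37 C, 5% CO2; luciferase detection reagent; luminescence.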
The depositor's hits bear a star; ? = inconclusive; / = no result shown; [ ] = another dose, or the depositor's remark. A selection: hits, their analogues and other compounds. The true share with any hit is near 21%. Unless noted, calls come from the whole dose curve; as a rule, active = well fitted inhibition curve with a large enough effect; inconclusive = small, poorly fitted or top-dose-only effect, or another doubt; inactive = no such curve, though single readings can be large or run the other way.

SMILES	Cycloheximide cs	Pf growth 48h	Shiga inhibitor	Pf growth 96h
Cc1ccc(OCc2cc(C(=O)N(C)CCc3nc4ccccc4[nH]3)no2)cc1C	27*	?	22	63%
COC(=O)c1c(-c2c(Cl)cccc2Cl)noc1C(=O)NNC(=O)N(C)C	-2	26%	2	37%
O=C(NCc1ccc(F)cc1)C1CCCN(c2cnccn2)C1 (stereo unspecified)	-7	16%	-16	?
Cc1csc(NC(=O)c2cc3c(s2)CCCC3)n1	62*	?	81*	0%
O=C(NC(=S)Nc1ccc(S(=O)(=O)Nc2nccs2)cc1)c1cccc(F)c1	-2	3%	-11	46%
COc1ccc(NC(=O)N2CCN(c3ccc([N+](=O)[O-])cc3)CC2)cc1	-5	-2%	-14	?
O=C1C(c2c(O)[nH]c3ccccc23)=Nc2ccccc21	18	/	36	/
Fc1ccc(-c2nnn(Cc3nc4ccccc4s3)n2)cc1	12*	27%	36	/
CC(=O)Nc1sc2c(c1C#N)CC(C)(C)NC2(C)C	5	9%	-13	/
OCC1(Cc2ccccc2C(F)(F)F)CCN(Cc2ccccc2)CC1	-2	12µM*	17	?
N#CC(C#N)=Cc1cc2ccccc2nc1N1CCCCC1	42*	-29%	41*	-10%
COc1ccc(C(=O)n2nnc3ccccc32)cc1OC	-6	5%	-14	7%
Cc1cccc(C(=O)Nc2cccc(C(=O)N/N=C/c3ccncc3)c2)c1	-2	-23%	-3	?
O=C(Nc1nc2c(ccc3ccccc32)s1)c1cc([N+](=O)[O-])ccc1N1CCOCC1	45*	?	73*	?
Nc1ccc(-c2nc3ncccc3o2)cc1	34*	50%	31*	?
COc1cccc(NS(=O)(=O)c2ccc3[nH]cc(C(=O)NCCC(C)C)c(=O)c3c2)c1	1	9.3µM*	-10	61%
CSc1cccc(CN2CCCC(C(=O)Nc3cccc(-n4cccn4)c3)C2)c1 (stereo unspecified)	-3	8%	-6	-5%
Cc1cc(C)cc(NC(=O)CSc2nc3ccccc3nc2N2CCCCC2)c1	-4	?	17	9.3µM*
O=C(COc1ccc(F)cc1)N1CCC(c2ccccc2)C1 (stereo unspecified)	43*	157%	58*	?
CN1C(=O)/C(=C/C=C2\SCCN2C)N(C)C1=S	49*	210%	121*	?
Cc1noc(/C=C/N(C)C)c1S(=O)(=O)N1CCCC(C(=O)Nc2ccc3c(c2)OCO3)C1 (stereo unspecified)	-2	/	12	?
COc1ccc(N(C)C(=O)Cc2c(C(=O)O)[nH]c3ccccc23)cc1	8	14%	-5	19%
O=c1c(-c2c(O)cc(O)c3c(=O)cc(-c4ccc(O)cc4)oc23)c(-c2ccc(O)cc2)oc2cc(O)cc(O)c12	-3	-2%	-6	40%
COC(=O)Cc1ccc(NC(=O)c2ccccc2Cl)cc1	28*	8%	35	?
COC(=O)[C@@]1(Cc2ccc(OC)cc2)[C@@H]2[C@@H](CC(=O)[C@H]2CC(=O)C(=O)N(C)C)CN1C(=O)c1ccccc1	-4	?	-19	?
SMILES	Cycloheximide cs	Pf growth 48h	Shiga inhibitor	Pf growth 96h
COc1ccc(NC(=S)N2CCC(C(=O)c3ccc(OC)cc3)CC2)cc1	0	0%	3	-1%
N#CC1=C2SCN(Cc3ccco3)CN2C(=O)CC1c1ccccc1F (stereo unspecified)	-1	-16%	-3	/
Cc1ccc(C(=O)N2CCN(C34CC5CC(CC(C5)C3)C4)CC2)o1	-3	20%	-7	?
O=C(Oc1cccc(NC(=O)c2cccs2)c1)c1cccc(S(=O)(=O)N2CCCC2)c1	14*	62%	38	?
CCC1CCc2sc(C(=O)N(C)CC(=O)Nc3ccc(OC)cc3)cc2C1 (stereo unspecified)	/	?	/	-11%
CCOc1cccc(C(=O)Nc2ccc(NC(=O)c3cc4ccccc4o3)c(OC)c2)c1	-2	8%	2	50%
CN(C(=O)c1cc(COc2c(F)cccc2F)on1)C1CCOC1 (stereo unspecified)	30*	46%	32	3%
COc1ccc(-c2nc(SCC(=O)NC3CCCCC3)n[nH]2)cc1	24*	1%	20	?
O=C(COc1ccc([N+](=O)[O-])cc1)NNC(=O)Nc1ccccc1F	3	50%	9	-13%
COc1ccccc1C(=O)NNC(=O)c1cccc(Br)c1	35*	166%	/	-13%
COc1ccc(N2CCN(C(=O)C(Cc3ccccc3)n3cccc3)CC2)cc1 (stereo unspecified)	-7	/	-12	-3%
COc1ccccc1NC(=O)COc1ccc(-c2nn(C)c(=O)c3ccccc23)cc1	-3	?	-7	?
C=CCNC(=O)CN1C(=O)NC(C)(c2ccc(OC)cc2)C1=O (stereo unspecified)	-3	34%	-3	19%
CN(C)CCCNc1nc2sc3c(c2c(=O)n1CCc1ccccc1)CCCCC3	2	6.6µM*	-10	4.1µM*
CCCNC(=O)[C@H]1N2C(=O)c3c(ccc(OC)c3OC)C2SC1(C)C (stereo partly specified)	-2	/	-7	3%
CCN(CCCNC(=O)CCn1c(=S)[nH]c2cc3c(cc2c1=O)OCO3)c1cccc(C)c1	1	-3%	-2	?
CCOc1ccc(S(=O)(=O)Nc2ccccc2C(=O)Nc2ccccc2N2CCOCC2)cc1	3	-13%	-2	/
Cc1ccc([N+](=O)[O-])cc1NC(=O)CN(C(=O)c1ccc(Cl)cc1)C1CCCCC1	-7	?	-9	9%
CC(C)(C)C(=O)[C@H]1[C@H](c2ccccc2)[C@@]2(N=C(c3ccccc3)OC2=O)C2c3ccccc3C=NN21 (stereo partly specified)	40*	?	26	?
COc1ccc(C(CNC(=O)c2cc3c(s2)CCC(C)C3)N2CCCC2)cc1 (stereo unspecified)	/	9.3µM*	/	4.1µM*
Cc1ccc(S(=O)(=O)n2c(N)nc3ccccc32)cc1	-2	23%	/	-29%
O=C(CCSCCc1ccccn1)Nc1ccc(Br)cc1F	9	19%	19	15%
COC(=O)CNC(=O)C1CCN(S(=O)(=O)c2cnc[nH]2)CC1	-8	11%	-8	?
CN(CC(=O)Nc1ccccc1Cl)C(=O)Cn1cnc2ccccc2c1=O	/	?	/	26%
COc1ccc(NC(=S)Nc2ccccn2)cc1	46*	258%	135*	39%
SMILES	Cycloheximide cs	Pf growth 48h	Shiga inhibitor	Pf growth 96h
Cn1nc(C(F)(F)F)cc1-c1ccc(S(N)(=O)=O)s1	38*	27%	68*	62%
COc1cc(C(=O)OCc2csc(CC(=O)Nc3ccccc3C)n2)ccc1OCC(C)C	/	13µM*	/	9.3µM*
COc1ccc(CNC(=O)C(c2ccco2)N(C(=O)c2snc(C(N)=O)c2N)c2cccc(OC)c2)cc1 (stereo unspecified)	-6	?	13	-8%
COc1ccccc1C(=O)OCC(=O)NC(=O)NC1CCCC1	/	7%	/	-11%
COc1cccc(N=Nc2c(O)[nH]c(=S)[nH]c2=O)c1	31*	-1%	47*	?
CCOC(=O)c1c(C)cc(C)[nH]c1=O	2	5%	-8	13%

Screening results: PubChem, National Center for Advancing Translational Sciences (NCATS)
